Most compounds without a hit are left out; they make up all but 3.1% or so of the library.
uPA surface inh: blocks generation of uPA at the cell surface. cell surface uPA generation assay, qHTS. Potency, µM (series often up to 38.3 µM), hits mostly inhibitors. hit rate 0.31% among 330,000; active = well fitted inhibition curve with a large enough effect; inconclusive = small, poorly fitted or top-dose-only effect; inactive = no such curve, though single readings can be large or run the other way; tested in mouse RAW 264.7 cells; also: nearly all actives have a fitted effect of over 55% in size
RGS4 inh: human RGS4 inhibition | P49798 | Transcreener GDP fluorescence polarization, RGS4-accelerated GTP hydrolysis | Potency, µM (top dose mostly 114 µM), actives largely listed as inhibitors | hit rate 0.039% among 390,000 | AID 504845; active = well fitted inhibition curve with a large enough effect; inconclusive = small, poorly fitted or top-dose-only effect; inactive = no such curve, though single readings can be large or run the other way; also: nearly all actives have a fitted effect of over 75% in size
Target sequence (P49798 whole entry, looked up): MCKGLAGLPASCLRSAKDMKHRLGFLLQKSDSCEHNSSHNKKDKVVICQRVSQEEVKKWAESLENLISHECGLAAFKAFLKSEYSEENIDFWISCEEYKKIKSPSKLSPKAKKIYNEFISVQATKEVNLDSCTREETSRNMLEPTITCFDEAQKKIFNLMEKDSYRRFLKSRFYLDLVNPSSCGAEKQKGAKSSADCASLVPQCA
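MLSMR compounds (23 nl, pin-transferred) preincubated 10 min at room temperature with a 500nM (2x) first reagent, then RGS4 at 900nM (2x) plus Transcreener GDP mix added; fluorescence polarization (620/688 nm) read before and after 90 min at 30 °C.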
D3 antag: antagonists of human D3 dopamine receptor; D3R cells, DiscoveRx beta-arrestin luminescence, antagonist mode; active compounds read low; max response, negative = inhibition, %; hit rate 2.5% among 360,000; in the data active = max response below about -50%; inconclusive = no clear call, values can overlap the other calls
Target sequence (P35462 whole entry, looked up): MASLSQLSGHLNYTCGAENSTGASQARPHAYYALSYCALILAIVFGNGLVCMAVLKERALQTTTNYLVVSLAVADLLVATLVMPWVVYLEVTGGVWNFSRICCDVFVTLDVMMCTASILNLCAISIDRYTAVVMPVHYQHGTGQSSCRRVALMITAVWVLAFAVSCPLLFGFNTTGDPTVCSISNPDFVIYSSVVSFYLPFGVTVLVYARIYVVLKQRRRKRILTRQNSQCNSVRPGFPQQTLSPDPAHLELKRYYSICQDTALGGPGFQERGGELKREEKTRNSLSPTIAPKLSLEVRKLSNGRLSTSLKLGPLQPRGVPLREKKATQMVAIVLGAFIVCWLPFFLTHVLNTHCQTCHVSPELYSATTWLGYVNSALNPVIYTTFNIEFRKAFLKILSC
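Cells expressing the human receptor were seeded at 1500 cells/well, incubated overnight at 37 degrees C in 5% CO2, then exposed to library compounds with dopamine controls for 90 minutes at 37 degrees C before luminescent detection.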
DRD3 agonist: activates the human D3 dopamine receptor; P35462; D3R DiscoveRx beta-arrestin cells, luminescence, 90 min; max activation, %; hit rate 0.58% among 410,000; in the data active = max activation above about 30%
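Agonist-mode cell screen: cells plated at 1500/well and incubated overnight at 37 °C, then exposed to library compounds for 90 min at 37 °C. Detection reagent was added for 30–60 min at room temperature, and luminescence was read.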
A number is an active result; n = inactive; u = inconclusive; x = no result given; ! = repeats disagree; [ ] = another dose, or the depositor's remark.

SMILES	uPA surface inh	RGS4 inh	D3 antag	DRD3 agonist
Cc1cc(C)cc(OCC(O)CN2CCC(CN3C(=O)c4cccc5cccc(c45)C3=O)CC2)c1 (configuration not stated)	n	n[11.4 µM]	-67.8	n
COc1ccccc1N1CCN(CC(=O)Nc2ccc(CN3CCCCC3)cc2)CC1	n	n	-65	n
CCOC(=O)CN(C(=O)CSc1nnc2c(n1)[nH]c1ccc(OC)cc12)c1ccc(F)cc1	n	n	-64.8	n
Cc1ccccc1-c1cc(C(=O)Nc2nc3c(s2)CCCC3)c2ccccc2n1	x	n	-91	n
CC1CCN(C2=NC(=O)/C(=C/c3cccc(O)c3)S2)CC1	n	n	-85	n
Cn1c(=O)n(CCOc2ccc(Cl)cc2Cl)c2ccccc21	n	n	n	n
O=C(Nc1cccc(Br)c1)c1ccc(CN2CCc3ccccc3C2)cc1	n	n	-56	n
Cc1ccccc1OCCC(=O)Nc1ccc(S(=O)(=O)N2CCCC2)cc1	x	x	-87	n
CCc1cc2c(=O)c(-c3cnn(-c4ccccc4)c3)coc2c(CN2CCOCC2)c1O	n	n[11.4 µM]	n	n
O=C(C1=C[C@H](c2coc3ccccc3c2=O)C[C@H](OCc2ccc(CO)cc2)O1)N1CCN(Cc2ccc3c(c2)OCO3)CC1	n	n	-50	n
Cc1ccc(CNS(=O)(=O)c2ccc(-c3cnc(C4CC4)o3)cc2)cc1	n	n	n	n
CC(=O)NC1CCN(CC(=O)Nc2cccc([N+](=O)[O-])c2)CC1	n	n	n	n
O=C1C(=C(I)I)c2ccccc2-c2ccccc21	n	u	-100	n
Cn1c(C(=O)NCCN2CCc3ccccc3C2)cc2c(=O)n(C)c3ccccc3c21	n	n	-88	n
CN(C)c1ccc(/C=C/c2noc(-c3ccccc3O)n2)cc1	x	u	x	n
COc1cccc(N2CC(NS(=O)(=O)c3cccnc3)CC2=O)c1 (configuration not stated)	n	n	n	n
COc1ccc(-n2ncc(C(=O)NCc3ccco3)c2C2CCN(C(=O)OC(C)(C)C)CC2)cc1	x	n	x	n
Oc1ccc(-c2nc3ncccn3c2Nc2ccc3c(c2)OCO3)cc1	n	n	-55	n
COc1cc(C(=O)OCCN2CCOCC2)cc(OC)c1OC	n	n	n	n
CN(C)CCNC(=O)Cn1ccc2cc(S(=O)(=O)N3CCCCCC3)ccc21	n	n	-55	n
Cc1cccc(NC(=O)c2ccc(CN3CCc4ccccc4C3)cc2)c1C	n	n	-78	n
O=c1cc(CN2CCN(CCO)CC2)c2cc3c(cc2o1)CCC3	n	n	u	n
Cc1ccc(C(=O)NCC(=O)NCCSc2ccc(Br)cc2)cc1	n	n	-57	n
Cc1cc(Cl)c2oc(C(=O)N(C)Cc3cc(C)[nH]n3)c(C)c2c1	n	n	n	n
Cc1c(Nc2cc(Cl)c3nonc3c2[N+](=O)[O-])c(=O)n(-c2ccccc2)n1C	n	u	-101.1	n
SMILES	uPA surface inh	RGS4 inh	D3 antag	DRD3 agonist
Cc1cccc(OCCN2CCOCC2)c1C	n	n	n	54
CCc1oc(C(=O)O)cc1COC	n	n	n	n
CCOc1ccc(-c2cc(C(=O)Nc3ccc(NC(C)=O)cc3)no2)cc1	x	n	x	n
COc1ccc(-c2cc(C(C)=O)c(C)n2CCC(=O)NCc2ccc(F)cc2)cc1	x	n	x	n
CN1CCS/C1=C\C=C1/SC(=S)N(CC(=O)O)C1=O	n	n	-68	n
CC1=C(C(=O)Nc2ccccc2)C(c2cccnc2)n2nc(SCc3ccccc3Cl)nc2N1 (configuration not stated)	x	n	x	n
O=C(COc1ccc(Cl)cc1Cl)NC(=O)N1CCOCC1	n	n	-58	n
Cc1cccc(C(=O)NCC(c2cccs2)N2CCOCC2)c1 (configuration not stated)	n	n	-58	n
Cc1ccc2c(=O)cc(C(=O)NCc3ccccc3)oc2c1	x	n	x	n
Cc1nn(-c2ccccc2)c(C)c1NC(=O)COc1ccc2ccccc2c1	x	n	n	31
O=[N+]([O-])c1ccc(N=NN(CCO)CCO)cc1	n	n	n	n
Cc1csc2nc(COC(=O)c3ccc(F)cc3)cc(=O)n12	x	n	x	n
COc1ccccc1-c1cc(C(=O)NCc2ccccc2)no1	x	u	-51.7	n
Cc1ccc(-c2cc(C(=O)N/N=C/c3cccnc3)c3ccccc3n2)cc1C	10µM	n	n	n
CCN1CCN(C(=S)c2ccc(SC)cc2)CC1	n	u	-85	n
S=C(c1ccc(Cl)cc1)N1CCN(Cc2ccccc2)CC1	n	n	-69	n
O=C(Nc1ccccc1C(=O)O)c1cc(S(=O)(=O)N2CCCCC2)c(Cl)cc1Cl	n	n	n	31
COc1ccc(C(=O)NNC(=S)NC(=O)c2cc(-c3ccccc3)nc3ccccc23)cc1	n	n	n	n
COc1ccc(CNC(=O)Cn2ccc3cc(S(=O)(=O)N4CCCCC4)ccc32)c(OC)c1	x	n	x	n
FC(F)(F)c1cccc(Cc2noc(CN3CCCC3)n2)c1	n	n	n	n
CCN1CCN(CCOc2cccc(Cl)c2Cl)CC1	n	n	u	67.1
CC(Sc1nc(=O)cc(N)n1CCc1ccccc1)C(=O)Nc1ccccc1C#N (configuration not stated)	x	n	x	n
Clc1ccc(-c2nc3ncccn3c2Nc2ccc3c(c2)OCO3)cc1	n	n[11.4 µM]	n	n
CC1CCN(CCCCOc2ccccc2-c2ccccc2)CC1	n	n	-99	n
CC1(C(=O)Nc2ccc3c(c2)OCCO3)CSCC(=O)N1C1CCN(Cc2ccccc2)CC1 (configuration not stated)	x	x	-61.5	n
SMILES	uPA surface inh	RGS4 inh	D3 antag	DRD3 agonist
CC1CCN(c2nn3c(=O)c(C(=O)NC(C)C)cnc3s2)CC1	x	n	x	n
Cc1cn2c(=O)cc(COC(=O)c3ccc(NC(=O)COc4ccccc4C)cc3)nc2s1	x	n	x	n
O=C1c2ccsc2SCCN1Cc1c(Cl)cccc1Cl	n	n	-61	n
CCCCCCCCCCCCC(O)C(=O)O (configuration not stated)	x	n	x	x
O=C(NC1CCCC1)C(c1ccc(F)cc1)N1CCC(O)(c2ccc(Cl)cc2)CC1 (configuration not stated)	x	x	-93	n
CCc1nn(CC(=O)N2CCN(c3cccc(OC)c3)CC2)c(=O)c2cc3occc3n12	x	n	x	n
CCCc1nc(SCC(=O)c2ccccc2)c2c(=O)n(C)c(=O)n(C)c2n1	u	n	n	31
COc1ccc(NS(=O)(=O)c2cc(NC(=O)[C@@H](NC(=O)c3ccccc3)C(C)C)ccc2C)cc1	13µM	n	n	n
CCc1ccc(NC(=O)CN(Cc2ccccc2)S(=O)(=O)c2ccc3nc(C)sc3c2)cc1	x	n	x	n
